Screen size: about 390,000 compounds; about 17,000 (4.4%) were called active. About 8% were inconclusive and are not listed. The sample as a whole holds a higher share of actives than the screen did. Values without a mark were called inactive. Calls follow the shape of the dose curve; as a rule, active = well fitted inhibition curve with a large enough effect; inconclusive = small, poorly fitted or top-dose-only effect; inactive = no such curve, though single readings can be large or run the other way.
biological target: Lysine-specific demethylase 4A (Homo sapiens) (UniProt O75164); assay: qHTS Assay for Inhibitors of JMJD2A-Tudor Domain; conditions: AlphaScreen JMJD2A-Tudor / H3K4me3 peptide binding; series mostly up to 114 µM; activity change, negative = inhibition: at the top concentration; also: nearly all actives have a fitted effect of over 50% in size
Sequence (O75164 whole entry, looked up, the tested form may be a part): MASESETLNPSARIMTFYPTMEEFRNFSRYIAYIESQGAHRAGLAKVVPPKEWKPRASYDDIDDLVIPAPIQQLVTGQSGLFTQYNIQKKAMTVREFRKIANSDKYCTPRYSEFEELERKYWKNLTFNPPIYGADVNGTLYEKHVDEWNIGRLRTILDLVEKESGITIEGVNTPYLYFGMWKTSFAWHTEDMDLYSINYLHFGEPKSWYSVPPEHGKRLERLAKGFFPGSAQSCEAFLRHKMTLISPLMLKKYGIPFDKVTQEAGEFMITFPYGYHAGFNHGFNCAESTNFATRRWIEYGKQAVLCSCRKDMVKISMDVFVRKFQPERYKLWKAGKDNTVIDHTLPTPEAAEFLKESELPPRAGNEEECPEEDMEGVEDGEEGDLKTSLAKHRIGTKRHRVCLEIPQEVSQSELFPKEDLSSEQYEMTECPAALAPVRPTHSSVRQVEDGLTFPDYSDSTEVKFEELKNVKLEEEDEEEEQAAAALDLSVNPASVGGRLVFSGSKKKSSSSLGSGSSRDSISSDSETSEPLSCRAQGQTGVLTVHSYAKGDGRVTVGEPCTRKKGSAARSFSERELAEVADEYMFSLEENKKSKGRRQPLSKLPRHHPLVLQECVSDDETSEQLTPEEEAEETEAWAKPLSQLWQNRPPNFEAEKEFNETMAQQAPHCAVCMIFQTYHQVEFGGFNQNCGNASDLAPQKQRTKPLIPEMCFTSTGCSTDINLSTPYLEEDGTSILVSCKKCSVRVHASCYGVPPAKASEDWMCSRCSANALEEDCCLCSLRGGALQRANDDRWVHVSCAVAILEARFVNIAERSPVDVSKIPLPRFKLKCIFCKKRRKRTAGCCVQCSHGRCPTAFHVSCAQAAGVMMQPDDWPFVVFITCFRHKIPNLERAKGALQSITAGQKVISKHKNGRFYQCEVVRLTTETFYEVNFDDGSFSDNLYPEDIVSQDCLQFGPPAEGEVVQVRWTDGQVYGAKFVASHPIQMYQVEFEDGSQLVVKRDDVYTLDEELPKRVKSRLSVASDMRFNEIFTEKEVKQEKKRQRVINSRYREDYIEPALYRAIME
% is scaled to controls: 0 for no effect and ±100 for the full control effect; potency is read from the fitted curve at half-maximal effect.

SMILES	activity change, negative = inhibition	Potency
CC(C)=CCCC1(C)C=Cc2c(ccc3c2[nH]c2cc(O)c(C)cc23)O1 (configuration not stated)	–	44.7 µM (active)
CCCCN(Cc1ccccc1)C(=O)C1CCN(Cc2sccc2C)CC1	–	5.62 µM (active)
Cc1cc(C)cc(N(CC(=O)NC2CCCC2)C(=O)CCC(=O)Nc2nccs2)c1	-13.3%	–
O=C(Cc1ccccc1)Nc1ccc(NC(=O)c2cccnc2)cc1	-11%	–
COc1ccc(NC(C)=O)cc1NC(=O)CN1CCN(c2ccc(F)cc2)CC1	-16.2%	–
Brc1ccccc1C1Nc2cccc3cccc(c23)N1	–	50.1 µM (active)
COc1ccccc1CNC(=O)CCn1c(=O)c2ccccc2n(CC(=O)Nc2ccc(Br)cc2F)c1=O	-1.02%	–
COc1ccccc1C(=O)N(Cc1ccc(C)o1)C1CCS(=O)(=O)C1 (configuration not stated)	2.07%	–
Cc1cccc(C)c1NC(=O)CSc1nnc(-c2ccccc2)n1Cc1ccc2c(c1)OCO2	-23.6%	–
CN(C)Cc1cn(-c2ccccc2)nc1-c1ccccc1	-7.09%	–
Oc1oc(-c2ccccc2Br)nc1/C=N/c1ccccn1	-28.1%	–
COc1ccc(N(CC(=O)NCC2CCCO2)C(=O)CCC(=O)Nc2nccs2)c(OC)c1 (configuration not stated)	-22.1%	–
COc1cccc(CNC(=O)Cc2csc3nc(-c4ccccc4)cn23)c1	-22.7%	–
O=C(CN1C(=O)/C(=C/c2ccccc2F)Sc2ccccc21)NCc1cccnc1	–	89.1 µM (active)
Cc1ccccc1Nc1nn2c(=O)c3ccc(C(=O)NCCc4ccc(Cl)cc4)cc3nc2s1	-9.31%	–
COc1ccccc1C(=O)OCc1cc(=O)n2nc(-c3cccs3)sc2n1	-26.7%	–
Cc1cc(C)c(OCC(=O)N(Cc2cccs2)C2CCS(=O)(=O)C2)c(C)c1 (configuration not stated)	-18.9%	–
COc1ccc(CNc2nc(-c3ccc(Cl)cc3)nn2C(=O)c2ccccc2)cc1	19.2%	–
Nc1ccc(S(=O)(=O)NC(=O)c2ccccc2)cc1	-2.76%	–
O=C(CC1Oc2ccc(Cl)cc2NC1=O)NCc1ccccc1 (configuration not stated)	-14.2%	–
CC1=NNC(=O)C1CCC(=O)N/N=C(\C)c1ccc(Cl)cc1 (configuration not stated)	-9.51%	–
CCn1c(SCC(=O)NC2CC2)nnc1-c1ccncc1	-4.14%	–
CCOc1ccc(C2c3[nH]c4ccccc4c3CCN2Cc2cn(CC)nc2C)cc1 (configuration not stated)	-29.1%	–
COc1ccc2c(c1OC)C(=O)N(c1ccc(O)cc1)C2	0%	–
CCOC(=O)c1c(C)[nH]c(C)c1S(=O)(=O)N(C)CC(=O)N1CCN(c2ccccc2)CC1	-26.3%	–
Cc1ccc2nc(COc3cccc(NC(=O)Nc4ccc(C)c(Cl)c4)c3)cc(=O)n2c1	-19.2%	–

SMILES	activity change, negative = inhibition	Potency
Cc1ccccc1Nc1nc(N)nc(CSc2ccccc2)n1	-23.1%	–
COc1ccccc1OCCOc1ccc(/C=C2\C(=N)N3N=C(C)SC3=NC2=O)cc1	-14.5%	–
C=CCn1c(COc2ccccc2C)nnc1SCC(=O)O	-21.3%	–
COc1ccccc1C1=Nc2cccc3cccc(c23)N1	–	50.1 µM (active)
CCOc1ccc(CNC(=O)c2ccc3c(c2)nnn3C2CCCC2)cc1	-18.5%	–
COc1cc(OC)c(NC(=O)c2c3c(nn2C)-c2ccccc2SC3)cc1Cl	-12.3%	–
CN(c1ccc2nc3ccccc3c(=O)n2n1)C1CCCCC1	4.35%	–
CCCCC(=O)NC(c1ccc(OC)c(OC)c1)c1ccc2cccnc2c1O (configuration not stated)	–	56.2 µM (active)
CCOc1ccccc1NC(=O)Cn1c(=O)n(-c2cccc(C)c2)c(=O)c2c1c1cc(OC)ccc1n2C	4.78%	–
COc1ccc(/C=C/C(=O)NC(=S)N2CCCC(C(N)=O)C2)cc1 (configuration not stated)	-11%	–
COc1cc(/C=C2/SC(=S)N(Cc3ccccc3)C2=O)cc(OC)c1O	–	3.55 µM (active)
Cc1ccc(OC(=O)CSc2nnc(-c3cccs3)o2)cc1	-19.9%	–
Cc1ccc(NC(=O)CSc2nc3c([nH]c4ccccc43)c(=O)n2-c2ccccc2)cc1Cl	-10%	–
Cc1ccc(OCCSc2nc(C)c(Cc3ccccc3)c(=O)[nH]2)cc1	-6.6%	–
CCN(CCCNC(=O)Cn1ncc2c([nH]c3ccccc32)c1=O)c1cccc(C)c1	-24.8%	–
Brc1ccccc1C1N=C(c2ccccc2)NO1 (configuration not stated)	16.5%	–
Cc1ccc(C(=O)Nc2c(C(=O)NC(C)(C)C)oc3ccccc23)cc1	6.8%	–
Cc1ccc2nc(COc3cccc(NC(=O)c4ccccc4Cl)c3)cc(=O)n2c1	0%	–
COc1ccc(C(=O)NC(C)CCc2ccccc2)c(OC)c1 (configuration not stated)	7.51%	–
Cc1cccc(-n2c(C)cc(/C=N/NC(N)=S)c2C)c1	–	56.2 µM (active)
CCc1ccc(OCC(=O)N(Cc2ccccc2)C2CCS(=O)(=O)C2)cc1 (configuration not stated)	-8.83%	–
COc1ccc2nc(N3C(=O)C(O)=C(C(=O)c4ccco4)C3c3ccco3)sc2c1 (configuration not stated)	–	0.794 µM (active)
CN(C)/C=C/C(=O)c1ccccc1F	5.26%	–
CC(=O)N1c2ccc(S(=O)(=O)NCCC(=O)N(C)C3CCCCC3)cc2CC1C (configuration not stated)	–	14.1 µM (active)
COc1cc(OC)c(OC)cc1/C=C/c1nc2cc3ccccc3cc2c(=O)n1-c1ccc(F)c(Cl)c1	-24.5%	–
Cc1cc(C(=O)OCC(=O)NCc2ccco2)c(C)n1-c1ccccc1	–	56.2 µM (active)

Reference: PubChem BioAssay AID504339 (National Center for Advancing Translational Sciences (NCATS), 2011)
